Measurements taken from PubChem BioAssay.
Values joined by “and” are separate entries in the source; they are usually repeats but may differ in a detail not shown here. Identical values can stand only once. Active and inactive are the calls of the source. Cut-off read from the data, not from the text of the source: active = inhibition above about 83%; inactive = the rest.

assay: growth inhibition, single agents and combos, CRL2098, cell-based, BGB or cisplatin IC20 combos, synergistic combos for chromothripsis tumors (AID 1671454); details: CRL2098 osteosarcoma cells, drug combinations, measured here: combination with BGB at IC20, at 0.5 µM, stronger effect = higher value;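 note: cells exposed for 96 h before readout; 0% = vehicle DMSO and 100% = killing by high DMSO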

| SMILES | inhibition |
| --- | --- |
| Cc1c(N)nc(C(CC(N)=O)NCC(N)C(N)=O)nc1C(=O)NC(C(=O)NC(C)C(O)C(C)C(=O)NC(C(=O)NCCc1nc(-c2nc(C(=O)NCCC[S+](C)C)cs2)cs1)C(C)O)C(O[C@@H]1O[C@@H](CO)[C@@H](O)[C@H](O)[C@@H]1O[C@H]1O[C@H](CO)[C@@H](O)[C@H](OC(N)=O)[C@@H]1O)c1cnc[nH]1 (some centres undefined) | 21% and 37.5% |
| O=c1[nH]c(=O)n(C2OC(CO)C(O)C2O)cc1F (centres undefined) | -14.1% |
| O=P(O)(NCCCl)NCCCl | -43.5% |
| CC1(C)C(C(=O)Nc2ccc(S(=O)(=O)c3ccc(NC(=O)C4C(C)(C)C4(C)C)cc3)cc2)C1(C)C | -51.4% |
| CCC1(O)C(=O)OCc2c1cc1n(c2=O)Cc2cc3ccccc3nc2-1 (centres undefined) | 62.5% and 76.9% |
| NC(Cc1ccc(N(CCCl)CCCl)cc1)C(=O)O (centres undefined) | -104% |
| COc1cc([C@@H]2c3cc4c(cc3[C@H](O)[C@H]3COC(=O)[C@H]23)OCO4)cc(OC)c1O | 50.3% and 29.8% |
| COc1cc(C2c3cc4c(cc3C(O)C3COC(=O)C23)OCO4)cc(OC)c1OC (centres undefined) | 34.3% |

same assay, conditions: CRL2098 osteosarcoma cells, drug combinations, measured here: combination with cisplatin at IC20, at 0.5 µM, stronger effect = higher value

| SMILES | inhibition |
| --- | --- |
| Cc1c(N)nc(C(CC(N)=O)NCC(N)C(N)=O)nc1C(=O)NC(C(=O)NC(C)C(O)C(C)C(=O)NC(C(=O)NCCc1nc(-c2nc(C(=O)NCCC[S+](C)C)cs2)cs1)C(C)O)C(O[C@@H]1O[C@@H](CO)[C@@H](O)[C@H](O)[C@@H]1O[C@H]1O[C@H](CO)[C@@H](O)[C@H](OC(N)=O)[C@@H]1O)c1cnc[nH]1 (some centres undefined) | 31% and 27.7% |
| O=c1[nH]c(=O)n(C2OC(CO)C(O)C2O)cc1F (centres undefined) | -20.6% |
| O=P(O)(NCCCl)NCCCl | -12.2% |
| CC1(C)C(C(=O)Nc2ccc(S(=O)(=O)c3ccc(NC(=O)C4C(C)(C)C4(C)C)cc3)cc2)C1(C)C | -77.7% |
| CCC1(O)C(=O)OCc2c1cc1n(c2=O)Cc2cc3ccccc3nc2-1 (centres undefined) | 58% and 56.3% |
| NC(Cc1ccc(N(CCCl)CCCl)cc1)C(=O)O (centres undefined) | -99.5% |
| COc1cc([C@@H]2c3cc4c(cc3[C@H](O)[C@H]3COC(=O)[C@H]23)OCO4)cc(OC)c1O | 57.2% and 5.54% |
| COc1cc(C2c3cc4c(cc3C(O)C3COC(=O)C23)OCO4)cc(OC)c1OC (centres undefined) | 46.2% |

assay: growth inhibition, single agents and combos, HD-MB03, cell-based, BGB or cisplatin IC20 combos, synergistic combos for chromothripsis tumors (AID 1671455); details: HD-MB03 medulloblastoma cells, at 0.5 µM, stronger effect = higher value;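 note: 0% = vehicle DMSO and 100% = high DMSO as cytotoxic control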

| SMILES | inhibition |
| --- | --- |
| Cc1c(N)nc(C(CC(N)=O)NCC(N)C(N)=O)nc1C(=O)NC(C(=O)NC(C)C(O)C(C)C(=O)NC(C(=O)NCCc1nc(-c2nc(C(=O)NCCC[S+](C)C)cs2)cs1)C(C)O)C(O[C@@H]1O[C@@H](CO)[C@@H](O)[C@H](O)[C@@H]1O[C@H]1O[C@H](CO)[C@@H](O)[C@H](OC(N)=O)[C@@H]1O)c1cnc[nH]1 (some centres undefined) | 48.5% (inactive) and 64.8% (inactive) |
| O=c1[nH]c(=O)n(C2OC(CO)C(O)C2O)cc1F (centres undefined) | 66.9% (inactive) |
| O=P(O)(NCCCl)NCCCl | -20.7% (inactive) |
| CC1(C)C(C(=O)Nc2ccc(S(=O)(=O)c3ccc(NC(=O)C4C(C)(C)C4(C)C)cc3)cc2)C1(C)C | -19.9% (inactive) |
| CCC1(O)C(=O)OCc2c1cc1n(c2=O)Cc2cc3ccccc3nc2-1 (centres undefined) | 97.5% (active) and 99.2% (active) |
| NC(Cc1ccc(N(CCCl)CCCl)cc1)C(=O)O (centres undefined) | 12.1% (inactive) |
| COc1cc([C@@H]2c3cc4c(cc3[C@H](O)[C@H]3COC(=O)[C@H]23)OCO4)cc(OC)c1O | 71.7% (inactive) and 69.2% (inactive) |
| COc1cc(C2c3cc4c(cc3C(O)C3COC(=O)C23)OCO4)cc(OC)c1OC (centres undefined) | 83.8% (active) |
